Screening data: PubChem BioAssay, National Center for Advancing Translational Sciences (NCATS)
Compounds with a hit are over-represented: about 2.4% of the library has one in this group of screens.
D2 PAM-1: positively modulates the human D2 dopamine receptor allosterically; HEK293 T-REx D2, calcium flux, EC20 dopamine potentiation; potentiation, % at 10 µM; hit rate 0.34% among 340,000; P14416;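 active = potentiation over 3 SD above the plate norm, cut at about 30% in these data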; note: 0% is about no effect
Target sequence (P14416 whole entry, looked up): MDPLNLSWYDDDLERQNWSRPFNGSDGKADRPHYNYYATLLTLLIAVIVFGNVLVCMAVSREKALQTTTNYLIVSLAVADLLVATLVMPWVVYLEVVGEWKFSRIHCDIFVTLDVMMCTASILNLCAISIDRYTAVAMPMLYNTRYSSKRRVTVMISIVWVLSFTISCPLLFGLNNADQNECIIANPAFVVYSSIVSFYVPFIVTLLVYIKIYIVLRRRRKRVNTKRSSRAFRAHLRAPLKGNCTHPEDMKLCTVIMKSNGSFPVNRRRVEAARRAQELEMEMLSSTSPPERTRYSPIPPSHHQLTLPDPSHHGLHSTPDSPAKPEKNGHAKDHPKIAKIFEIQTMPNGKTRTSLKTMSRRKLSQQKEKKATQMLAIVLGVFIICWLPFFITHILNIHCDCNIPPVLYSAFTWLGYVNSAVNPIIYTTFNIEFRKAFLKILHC
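Tetracycline-induced Hek293 Trex D2 cells, force-coupled to calcium, loaded with no-wash calcium dye. Compound added with 180 s kinetic read for agonism, then EC20 dopamine and a further 180 s read for potentiation.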
D2 ag-1: human D2 receptor agonism in beta-arrestin assay; P14416; DiscoveRx PathHunter D2 beta-arrestin, luminescence, 90 min; 100% = 57 uM dopamine signal; activation, % (concentration not given with the values); hit rate 0.084% among 360,000; AID 624465; in the data active = activation above about 40%
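DiscoveRx PathHunter D2 beta-arrestin cells (2,100/well) attached overnight, then compound-stimulated 90 min at 37 C in HBSS/10 mM HEPES/0.1% Tween-20 buffer; beta-galactosidase complementation read by luminescence after 1 h at ambient temperature. Dopamine 57 uM final (EC100) as control.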
D2 antagonist: D2 dopamine receptor (human) antagonism; HEK293 TREx D2 cells, calcium flux, dopamine EC80; P14416; inhibition, % at 10 µM; AID 485344; hit rate 2% among 340,000; in the data active = inhibition above about 30%; inactive = below that, where a call was filed; note: 0% is about no effect
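Calcium mobilization kinetics were recorded at 1 s intervals in tetracycline-induced HEK293 T-REx D2 cells, first for 180 s after compound addition and then 180 s after EC80 dopamine.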
D2 ag-2: activates the human D2 dopamine receptor. activation, % at 2 µM. hit rate 0.53% among 340,000. HEK293 T-REx D2 cells, calcium flux agonist mode;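 active = activation over 3 SD above normal in the single-dose calcium agonist read, cut at about 30% in these data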; note: 0% is about no effect
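HEK293 Trex D2 cells, tetracycline-induced, o/n 30 C 5% CO2; no-wash Ca dye, RT 30–90 min; 10-cycle baseline, 23 nl cpd added, kinetic Ca read 180 s; agonist hits = positive Ca response.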
D2 PAM-2: human D2 receptor positive allosteric modulation. P14416. DiscoveRx D2 beta-arrestin cells, luminescence, 90 min; 100% = 57 uM dopamine signal. potentiation, % (test concentration not listed). hit rate 0.23% among 360,000; in the data active = potentiation above about 50%
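PathHunter D2 cells, attached overnight at 37 deg C, received compound in DMSO plus dopamine at EC20 (50 nM final) for 90 min at 37 deg C. Beta-arrestin recruitment was read as luminescence after 1 h with detection reagent at ambient temperature.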
* = called active by the depositor; ? = inconclusive; · = no result given; ! = not active in a repeat.

SMILES | D2 PAM-1 | D2 ag-1 | D2 antagonist | D2 ag-2 | D2 PAM-2
COc1ccc(N2CCN(C(=O)CN3C(=O)COc4ccc(S(=O)(=O)N5CCC(C)CC5)cc43)CC2)cc1 | -23 | · | · | 0 | ·
Cc1ccc(SCC(=O)OCC(=O)N(C)CC(=O)Nc2ccc(F)cc2)cc1C | 6 | 0 | 38* | 12 | 10
O=[N+]([O-])c1ccc(-n2nnnc2-c2ccccc2)c([N+](=O)[O-])c1 | -11 | ? | -2 | 1 | 86*
Nc1nonc1-n1nnc(C(=O)N/N=C/c2ccccc2Cl)c1CN1CCOCC1 | 43* | 4 | 4 | 0 | -9
COC(=O)C(NC(=O)c1ccco1)(Nc1cc(C)ccn1)C(F)(F)F (stereo not drawn) | 8 | 3 | -10 | 0 | -2
CC(C)N(C(=O)/C=C/c1cccc([N+](=O)[O-])c1)C(C)C | 19 | -1 | 24 | 1 | -9
COc1ccc(/C=C/C(=O)Nc2cccc(F)c2)cc1S(=O)(=O)N1CCOCC1 | 6 | 0 | 56* | 2 | -1
CCOc1ccccc1OCCCNCc1ccco1 | -25 | -4 | 31* | 0 | -15
CCOC(=O)c1[nH]cnc1C(=O)N1CCN(C(=O)OC(C)(C)C)CC1 | -1 | -3 | 31* | 0 | -8
COCCCn1c(SCC(=O)NC2CCCCC2)nnc1-c1ccncc1 | -4 | -4 | 1 | 2 | ?
CCN(CC)c1ccc(C(=O)NCc2ccc3c(c2)CCN3C(=O)c2ccc(F)cc2)cc1 | 11 | · | · | 0 | ·
CCn1c(C)cc(C(=O)CSc2nnnn2C2CCCC2)c1C | -4 | -1 | 30* | 0 | -16
CCOC(=O)c1c(NC(=O)C(C)Sc2cn(CCNC(=O)c3ccccc3OC)c3ccccc23)sc2c1CCC2 (stereo not drawn) | 0 | · | · | -1 | ·
CCOc1cc2[nH]c(=O)n(CCCCC(=O)N3CCCCCC3)c(=O)c2cc1OCC | 36* | 1 | 16 | 1 | -5
COc1ccc(-c2noc(CCC(=O)NCCCN3CCN(c4ccccc4F)CC3)n2)cc1 | -15 | -1 | 84* | 5 | -5
O=C(NCc1cccs1)c1ccc2c(c1)N(Cc1ccccc1Cl)C(=O)c1ccccc1S2 | -8 | · | · | 0 | ·
COc1ccc(C(=O)C[n+]2cccc(C)c2C)cc1[N+](=O)[O-] | -35 | -5 | 59* | 0 | -4
O=C(NC1CCCC1)c1ccc2c(c1)N(Cc1ccc(C(F)(F)F)cc1)C(=O)c1ccccc1S2 | -5 | · | · | 0 | ·
COc1ccc(N2CCC(CNC(=O)Nc3cccc(OC)c3)C2)cc1 (stereo not drawn) | -1 | -3 | 57* | 0 | -5
Cc1cc(C)c(NC(=O)C2CCCN(S(=O)(=O)c3c(C)noc3/C=C/N(C)C)C2)c(C)c1 (stereo not drawn) | -1 | -2 | 33* | 0 | -3
CCOC(=O)c1c(C=O)c2sc(C)cc2n1C | 8 | -1 | 43* | 0 | -6
COc1ccc(CCNC(=O)c2ccc3c(c2)N=C(C)c2ccccc2S3)cc1OC | 13 | · | · | -3 | ·
Cc1cccc2c(=O)cc(CSc3ccccc3NC(=O)C(C)(C)C)[nH]c12 | 4 | · | · | 0 | ·
CCOC(=O)C1CCCN(CC(O)COC(c2ccccc2)c2ccccc2)C1 (stereo not drawn) | · | -2 | 33* | -3 | -12
N/C(=N\OC(=O)c1ccc(Cl)c(Cl)c1)c1ccccn1 | -4 | 11 | -1 | 0 | 82*
SMILES | D2 PAM-1 | D2 ag-1 | D2 antagonist | D2 ag-2 | D2 PAM-2
CCC(=O)N1CCc2cc(OC)c(OC)cc2C1COc1ccccc1OC (stereo not drawn) | 38*! | -2 | 7 | 0 | -3
CN(Cc1ccccc1)S(=O)(=O)c1ccc(N2CCOCC2)nc1 | 1 | -1 | 7 | 1 | 0
Cc1ccc(C(=O)NCC(=O)NC23CC4CC(CC(C4)C2)C3)cc1 | -8 | -5 | 12 | 30* | -9
N/C(Cc1ccc(Cl)cc1Cl)=N\OC(=O)c1cccs1 | -1 | 14 | -25 | -1 | 119*
O=C(COC(=O)c1ccc([N+](=O)[O-])o1)c1ccccc1 | -3 | 8 | 6 | 1 | 65*
CC(C)N(Cc1nc(-c2ccccc2)no1)C(=O)c1ccc([N+](=O)[O-])cc1 | -7 | -1 | 3 | -1 | 1
CCOC(=O)C1(Cc2ccccc2C)CCCN(C(=O)c2ccccn2)C1 (stereo not drawn) | -11 | -1 | -2 | 1 | 0
